PubChem BioAssay (EPA / NIEHS)
The source made the active and inactive calls. The calls were made as follows: active = hit-call score of the fitted dose curve at least 0.9, where 1 is the maximum; inactive = score below 0.9.

Key:
[1] = APR_HepG2_P-H2AX_72hr: Apredica 72-hour HepG2 Assay for H2AX Phosphorylation (AID 2282916); details: imaging, actives raise or lower the signal;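 also: phospho-histone H2A.x immunostain intensity per cell marking DNA damage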
In short: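 Readout: phospho-H2A.x immunofluorescence (FITC secondary) plus Hoechst nuclear stain, high-content imaging at 20x, six fields/well. HepG2, 72 hr compound exposure, 0.39–200 uM, final DMSO 0.5% v/v. Gain or loss fitted relative to DMSO baseline.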

[2] = APR_HepG2_MitoMembPot_72hr: Apredica 72-hour HepG2 Assay for Mitochondrial Membrane Potential (AID 2282917); details: imaging, actives raise or lower the signal
In short: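 HepG2 cells dosed 72 hr with compound at 0.39–200 uM in duplicate, 0.5% v/v DMSO final. Mitochondria stained with 250 nM MitoTracker Red CMXRos for 30 min before formaldehyde fixation, imaged by high-content fluorescence; bidirectional fit versus DMSO.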

[3] = APR_HepG2_MitoticArrest_72hr: Apredica 72-hour HepG2 Assay for Mitotic Arrest (AID 2282918); details: high-content imaging, actives raise or lower the signal
In short: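 HepG2 cells treated 72 h at 0.39–200 uM, 0.5% DMSO final; formaldehyde-fixed, stained with Hoechst 33342 and phospho-histone H3 antibody, imaged by high-content fluorescence; bidirectional fit versus DMSO.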

[4] = APR_HepG2_MicrotubuleCSK_72hr: Apredica 72-hour HepG2 Assay for Microtubule CSK Stabilty (AID 2282919); details: HepG2 microtubule cytoskeleton, high-content imaging, actives raise or lower the signal
In short: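 HepG2, 72 hr cmpd exposure, 0.39–200 uM (10 pts, duplicate), 0.5% DMSO. 3.7% formaldehyde fix, 0.5% Triton perm, anti-alpha-tubulin/Cy5 plus Hoechst. HCS fluorescence intensity; bidirectional fit vs DMSO baseline; taxol as positive control.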

[5] = APR_HepG2_P-H2AX_24hr: Apredica 24-hour HepG2 Assay for H2AX Phosphorylation (AID 2282920); details: high-content imaging, actives raise or lower the signal
In short: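 HepG2 cells dosed 24 h at 0.39–200 uM (10 points, duplicate, 0.5% DMSO final). Formaldehyde-fixed and permeabilized, then immunostained for phospho-H2A.x with Hoechst. Fluorescence quantified by high-content imaging, fitted bidirectionally versus DMSO.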

[6] = APR_HepG2_StressKinase_72hr: Apredica 72-hour HepG2 Assay for Stress Kinase (AID 2282921); details: HepG2 stress kinase (phospho-c-Jun) imaging, actives raise or lower the signal
In short: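 Phospho-c-Jun immunofluorescence measured by high-content imaging at 20x, six fields per well; bidirectional curve fitting against DMSO as baseline. Dosing: 0.39–200 uM, 72 h, 0.5% DMSO final.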

[7] = APR_HepG2_StressKinase_24hr: Apredica 24-hour HepG2 Assay for Stress Kinase (AID 2282922); details: HepG2 stress kinase (phospho-c-Jun) imaging, actives raise or lower the signal
In short: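 Read-out: phospho-c-Jun immunofluorescence (Cy3 secondary) quantified by high-content imaging at 20x, nuclei defined by Hoechst 33342. Human HepG2 liver cells dosed 24 hr, 0.39–200 uM, DMSO 0.5% v/v; gain or loss of signal fitted relative to DMSO.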

[8] = APR_HepG2_p53Act_72hr: Apredica 72-hour HepG2 Assay for p53 Activation (AID 2282923); details: high-content imaging, actives raise or lower the signal;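 also: average cellular p53 protein immunofluorescence intensity in HepG2 cells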
In short: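 Readout: p53 immunofluorescence quantified by automated high-content imaging at 20x, six fields per well, nuclei located via Hoechst. Dosing ran 72 hr over ten concentrations from 0.39 to 200 uM; bidirectional curve fitting against DMSO baseline.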

[9] = APR_HepG2_MitoMass_72hr: Apredica 72-hour HepG2 Assay for Mitochondrial Mass (AID 2282924); details: high-content imaging, actives raise or lower the signal;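 also: MitoTracker Red CMXRos stain intensity per cell imaged as mitochondrial mass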
In short: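 Read-out: MitoTracker Red fluorescence intensity from automated imaging (20x, six fields per well) in human HepG2 liver cells. Dosing ran 72 hr, 0.39–200 uM, 0.5% DMSO; bidirectional curve fitting versus DMSO baseline.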

[10] = APR_HepG2_NuclearSize_72hr: Apredica 72-hour HepG2 Assay for Nuclear Size (AID 2282925); details: high-content imaging, actives raise or lower the signal
In short: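 Read-out: nuclear diameter from Hoechst 33342 images (ArrayScan, 20x, six fields/well), via cell-cycle image analysis. HepG2 were dosed 0.39–200 uM for 72 hr in 0.5% DMSO. Bidirectional fit relative to DMSO.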

[11] = ATG_CRE_CIS: Attagene CIS-FACTORIAL HepG2 Assay for human cAMP Responsive Element (CRE) binding protein 3 (AID 2282926); details: HepG2 CRE cis-reporter, Attagene multiplexed mRNA; actives raise or lower the signal
In short: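 Induced reporter mRNA from a CRE cis element, measured in HepG2 among many multiplexed units at 24 h. Detection used RT-PCR plus capillary electrophoresis of fluorescent fragments; DMSO served as negative control.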

[12] = biological target: CCAAT/enhancer-binding protein beta (Homo sapiens) (UniProt P17676); assay: ATG_C_EBP_CIS: Attagene CIS-FACTORIAL HepG2 Assay for human CCAAT/Enhancer Binding Protein (C/EBP) beta (AID 2282927); details: HepG2 Attagene cis-factorial transcription factor reporter; actives raise or lower the signal
Sequence of CCAAT/enhancer-binding protein beta (Homo sapiens) (P17676 whole entry, looked up): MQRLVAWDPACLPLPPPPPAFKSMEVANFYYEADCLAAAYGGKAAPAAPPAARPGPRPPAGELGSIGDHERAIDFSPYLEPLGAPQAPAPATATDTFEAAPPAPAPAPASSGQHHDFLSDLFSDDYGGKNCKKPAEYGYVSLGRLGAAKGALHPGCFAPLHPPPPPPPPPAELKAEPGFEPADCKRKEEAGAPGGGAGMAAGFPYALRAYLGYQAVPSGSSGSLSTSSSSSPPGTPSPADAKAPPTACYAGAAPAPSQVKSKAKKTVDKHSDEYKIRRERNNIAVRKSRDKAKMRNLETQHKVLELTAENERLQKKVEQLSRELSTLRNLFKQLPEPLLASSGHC
In short: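 HepG2, transient MRTU transfection, 24 h treatment. RT-PCR plus CE fluorescence; DMSO negative control, bidirectional fit.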

[13] = ATG_CMV_CIS: Attagene CIS-FACTORIAL HepG2 Assay for human CMV (Internal Marker) (AID 2282928); details: HepG2 CMV promoter reporter, transcription factor profiling; actives raise or lower the signal;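 also: endpoint acts as a background internal control marker rather than a target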
In short: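 24 h chemical treatment, HepG2 with transient multi-reporter transfection; RNA → oligo(dT) RT → PCR → 6-FAM extension → HpaI digest → CE fluorescence. Bidirectional fit, DMSO negative control.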

[14] = ATG_DR4_LXR_CIS: Attagene CIS-FACTORIAL HepG2 Assay for human Liver X Receptor (LXR), DR4 submotif (AID 2282929); details: HepG2 Attagene DR4 cis-reporter, mRNA transcription; actives raise or lower the signal
In short: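 The endpoint is DR4-element-driven reporter transcripts after 24 h chemical exposure of transfected HepG2 cells. These were measured via RT-PCR and capillary electrophoresis, and gain or loss of signal was fitted relative to DMSO controls.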

[15] = biological target: Aryl hydrocarbon receptor (Homo sapiens) (UniProt P35869); assay: ATG_Ahr_CIS: Attagene CIS-FACTORIAL HepG2 Assay for human Aryl Hydrocarbon Receptor (Ahr) (AID 2282930); details: HepG2 AhR cis-factorial reporter transcription; actives raise or lower the signal
Sequence of Aryl hydrocarbon receptor (Homo sapiens) (P35869 whole entry, looked up): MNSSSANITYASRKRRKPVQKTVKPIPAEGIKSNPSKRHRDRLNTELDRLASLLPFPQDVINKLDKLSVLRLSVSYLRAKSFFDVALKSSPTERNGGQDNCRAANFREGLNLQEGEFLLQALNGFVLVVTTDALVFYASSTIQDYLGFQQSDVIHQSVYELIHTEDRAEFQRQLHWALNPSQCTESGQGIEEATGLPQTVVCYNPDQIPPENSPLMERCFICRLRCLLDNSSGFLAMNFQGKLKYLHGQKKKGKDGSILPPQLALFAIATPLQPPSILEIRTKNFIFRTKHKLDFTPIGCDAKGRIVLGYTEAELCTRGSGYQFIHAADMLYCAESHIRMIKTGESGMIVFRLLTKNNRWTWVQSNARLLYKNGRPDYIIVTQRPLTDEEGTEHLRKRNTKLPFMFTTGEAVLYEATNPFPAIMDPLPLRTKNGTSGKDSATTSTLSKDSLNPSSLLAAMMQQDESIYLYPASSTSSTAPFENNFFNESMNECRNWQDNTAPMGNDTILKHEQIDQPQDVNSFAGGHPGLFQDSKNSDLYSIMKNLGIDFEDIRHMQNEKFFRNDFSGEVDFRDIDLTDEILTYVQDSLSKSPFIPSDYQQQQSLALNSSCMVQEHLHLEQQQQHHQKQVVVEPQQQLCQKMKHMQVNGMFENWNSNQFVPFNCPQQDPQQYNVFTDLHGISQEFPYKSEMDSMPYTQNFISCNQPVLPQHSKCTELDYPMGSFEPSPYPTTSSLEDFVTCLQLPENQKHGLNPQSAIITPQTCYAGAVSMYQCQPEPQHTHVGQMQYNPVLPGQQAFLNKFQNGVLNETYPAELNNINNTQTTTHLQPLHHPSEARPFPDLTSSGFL
In short: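 Endogenous factor activity is tracked through cis-promoter reporter units transfected into HepG2 cells. Transcript levels at 24 h are read by fluorescent RT-PCR and capillary electrophoresis, with activity in either direction scored relative to DMSO.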

[16] = ATG_AP_1_CIS: Attagene CIS-FACTORIAL HepG2 Assay for human Activator Protein 1 (AP-1) (AID 2282931); details: HepG2 Attagene cis-factorial AP-1 reporter mRNA; actives raise or lower the signal
In short: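 Readout is reporter transcript level from endogenous transcription factor activity, quantified by RT-PCR with fluorescent primer extension and capillary electrophoresis. Transiently transfected HepG2 cells, 24 h exposure. Curves fitted both directions versus DMSO.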

[17] = ATG_AP_2_CIS: Attagene CIS-FACTORIAL HepG2 Assay for human Activator Protein 2 (AP-2) (AID 2282932); details: HepG2 AP-2 cis-reporter, Attagene transcription factor profiling; actives raise or lower the signal
In short: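 Read-out: fluorescent reporter mRNA via RT-PCR and capillary electrophoresis, 24 h post-dose in transiently transfected HepG2. Endogenous factors drive cis-promoter reporters; gain or loss of signal fitted bidirectionally against DMSO.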

[18] = ATG_BRE_CIS: Attagene CIS-FACTORIAL HepG2 Assay for human Bone Morphogenetic Protein (BMP) Response Element (BRE) (AID 2282933); details: HepG2 BMP response element reporter, Attagene transcription factor profiling; actives raise or lower the signal
In short: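 Multiplexed cis-reporter assay, HepG2, 24 h exposure. mRNA from reporter units quantified via RT-PCR/CE; DMSO baseline; bidirectional curve fit.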

[19] = biological target: Transcription factor E2F1 (Homo sapiens) (UniProt Q01094); assay: ATG_E2F_CIS: Attagene CIS-FACTORIAL HepG2 Assay for human E2F Transcription Factor 1 (AID 2282935); details: HepG2 Attagene cis-reporter, E2F reporter RNA transcripts; actives raise or lower the signal
Sequence of Transcription factor E2F1 (Homo sapiens) (Q01094 whole entry, looked up): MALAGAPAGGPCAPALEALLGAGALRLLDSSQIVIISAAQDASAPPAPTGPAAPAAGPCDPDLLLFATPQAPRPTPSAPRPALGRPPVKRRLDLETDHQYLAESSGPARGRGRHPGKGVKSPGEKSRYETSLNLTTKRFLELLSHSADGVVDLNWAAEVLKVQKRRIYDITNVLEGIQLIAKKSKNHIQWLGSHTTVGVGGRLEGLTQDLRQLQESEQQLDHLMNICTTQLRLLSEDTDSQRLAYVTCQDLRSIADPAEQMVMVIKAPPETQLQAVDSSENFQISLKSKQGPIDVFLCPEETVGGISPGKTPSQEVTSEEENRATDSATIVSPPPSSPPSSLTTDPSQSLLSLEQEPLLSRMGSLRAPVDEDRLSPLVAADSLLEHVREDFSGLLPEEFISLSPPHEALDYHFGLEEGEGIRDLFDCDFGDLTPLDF
In short: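 Transient MRTU transfection of HepG2; 24 h compound exposure; RNA → oligo(dT) RT → PCR → FAM label → HpaI cut → CE fluorescence. Gain/loss of signal fit against DMSO.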

Measured: AC50

CC1(C)C(=O)N(Br)C(=O)N1Br
active: [15] 68.5 µM
inactive: all other assays above

O=C(O)CCN(C1(C(=O)NO)CCCC1)S(=O)(=O)c1ccc(Oc2ccc(F)cc2)cc1
inactive: all assays above

CCOC(=O)COc1ccc2c(c1)CC(NCC(O)c1cccc(Cl)c1)CC2 (configuration not stated)
active: [3] 23.1 µM | [5] 23.2 µM | [11] 33 µM
inactive: all other assays above

CC(C)CCCCCCCOC(=O)CCCCC(=O)OCCCCCCCC(C)C
active: [15] 64.9 µM
inactive: all other assays above

COc1ccc(-n2nc(C(F)F)cc2-c2ccc(S(C)=O)cc2)cc1 (configuration not stated)
active: [9] 36.8 µM | [13] 5.24 µM
inactive: all other assays above

CC(O)CN(CCN(CC(C)O)CC(C)O)CC(C)O (configuration not stated)
inactive: all assays above

O=c1[nH]c2ccc(S(=O)CCN3CCC(Cc4ccc(F)cc4)CC3)cc2o1 (configuration not stated)
active: [1] 111 µM | [14] 173 µM | [18] 100 µM
inactive: all other assays above

CC[C@H]1OC(=O)[C@H](C)[C@@H](O[C@H]2C[C@@](C)(OC)[C@@H](O)[C@H](C)O2)[C@H](C)[C@@H](O[C@@H]2O[C@H](C)C[C@H](N(C)C)[C@H]2O)[C@](C)(O)C[C@@H](C)C(=O)[C@H](C)[C@@H](O)[C@]1(C)O
inactive: all assays above

CC(C)CCO
inactive: all assays above

COC(=O)c1ccccc1O
active: [14] 26.1 µM
inactive: all other assays above

On1ccccc1=S
active: [3] 21.5 µM | [6] 5.96 µM | [8] 8.59 µM | [10] 3.98 µM
inactive: all other assays above

O=C(OC[C@H]1O[C@@H](OC(=O)c2cc(O)c(O)c(OC(=O)c3cc(O)c(O)c(O)c3)c2)[C@H](OC(=O)c2cc(O)c(O)c(OC(=O)c3cc(O)c(O)c(O)c3)c2)[C@@H](OC(=O)c2cc(O)c(O)c(OC(=O)c3cc(O)c(O)c(O)c3)c2)[C@@H]1OC(=O)c1cc(O)c(O)c(OC(=O)c2cc(O)c(O)c(O)c2)c1)c1cc(O)c(O)c(OC(=O)c2cc(O)c(O)c(O)c2)c1
active: [2] 15.1 µM | [8] 23.2 µM | [9] 14.5 µM | [10] 18.7 µM
inactive: all other assays above

Cc1ccc(O)cc1
inactive: all assays above

C[C@](N)(Cc1ccc(O)c(O)c1)C(=O)O
active: [2] 58.4 µM
inactive: all other assays above

COc1cccc(-c2ccc(/C=C\CN3CCCCCC3)cc2Cl)c1
active: [1] 22.5 µM | [3] 17.6 µM | [5] 48.9 µM | [6] 32.3 µM | [7] 69.3 µM | [8] 22.5 µM | [10] 62 µM | [16] 16.2 µM | [18] 17.4 µM
inactive: all other assays above

COc1ccc2sc(C(=O)Nc3nnn[nH]3)c(OC(C)C)c2c1
active: [13] 26.9 µM | [14] 158 µM | [16] 27 µM | [18] 41.8 µM
inactive: all other assays above

O=P(OC(CCl)CCl)(OC(CCl)CCl)OC(CCl)CCl
active: [1] 47.5 µM | [2] 50 µM | [3] 39.6 µM | [5] 43.4 µM | [6] 59.2 µM | [11] 72.3 µM | [13] 100 µM | [18] 70.4 µM
inactive: all other assays above

CC[C@H]1CC[C@H](NCc2cc3c(cc2OC)[C@H]2C[C@H]2C(=O)N3C)[C@H](c2ccccc2)N1
active: [11] 58.6 µM | [12] 15.9 µM | [17] 55.4 µM
inactive: all other assays above
